Consider 34 molecules from PubChem BioAssay (EPA / NIEHS).

Several values for one entry are separate records, joined by “and”; a condition that tells them apart may be missing. Equal entries are not always repeated. Some structures have more than one record in an assay (separate samples or runs), and their calls can disagree. Activity calls are given as the source filed them. How the source made its calls: active means hit-call score of the fitted dose curve at least 0.9, where 1 is the maximum; inactive means score below 0.9.

Read-out in the assay: Monocyte Chemoattractant Protein-1 (MCP1), CCL2 (gene 6347)
Put plainly: BSK_BF4T_MCP1: BioMAP Diversity Plus: BF4T Assay for Monocyte Chemoattractant Protein-1 (MCP1) Biomarker Activity (AID 2284259). Particulars: primary human bronchial epithelial cells with fibroblasts. In short, it runs like this:
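Co-culture of bronchial epithelial cells and dermal fibroblasts dosed with chemical; MCP-1 measured by ELISA 24 h later. Activity fitted in positive direction versus DMSO; cytotoxicity checked by SRB staining in parallel cultures.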
As for `NC(=O)C(F)(F)C(F)(F)C(F)(F)C(F)(F)F`, the AC50 is 26.5 µM (active) and the result was inactive. Consider `C=C(C)C(=O)OCC(F)(F)C(F)(F)C(F)(F)F`, for which the result was inactive. As to `C=CC(F)(F)C(F)(F)C(F)(F)C(F)(F)C(F)(F)C(F)(F)C(F)(F)C(F)(F)F`, the outcome was inactive. `C=CC(=O)OCC(F)(F)C(F)(F)C(F)(F)C(F)(F)COC(=O)C=C`: the AC50 was 11.2 µM (active) and 15.5 µM (active). Consider `C=C(C)C(=O)OCCC(F)(F)C(F)(F)C(F)(F)C(F)(F)C(F)(C(F)(F)F)C(F)(F)F`, for which the outcome was inactive.

In the case of `O=S(=O)(OCCOC(F)(F)F)C(F)(F)F`, the outcome was inactive. Still for that read-out and setting: with `O=C(O)C(F)(OC(F)(F)C(F)(OC(F)(F)C(F)(F)C(F)(F)F)C(F)(F)F)C(F)(F)F` (stereo not given) the entry was “inactive”. On to `O=C(O)C(F)(F)C(F)(F)F`, for which the AC50 is 48 µM (active) and the result was inactive. With `O=C(O)C(F)(F)C(F)(F)C(F)(F)F`, the result was inactive. In the case of `OCC(F)(F)C(F)(F)C(F)(F)C(F)F`, the outcome was inactive. As for `O=C(Cl)C(F)(F)C(F)(F)C(F)(F)C(F)(F)C(F)(F)C(F)(F)C(F)(F)C(F)(F)F`, the AC50 was 45.5 µM (active) and the result was inactive. With `OCCCC(F)(F)C(F)(F)C(F)(F)C(F)(F)C(F)(F)C(F)(F)C(F)(F)F`, the AC50 was 38.4 µM (active) and 43.2 µM (active). On to `CC(C)(C)C(=O)CC(=O)C(F)(F)C(F)(F)C(F)(F)F`, for which the AC50 is 49.9 µM (active) and the outcome was inactive. Turning to `FC(F)(I)C(F)(F)C(F)(F)C(F)(F)I`, the AC50 is 38 µM (active) and 42.1 µM (active) and 42.5 µM (active).

Take `O=S(=O)(O)C(F)(F)C(F)(F)C(F)(F)C(F)(F)C(F)(F)C(F)(F)C(F)(F)F`: the result was inactive. `FC(F)(F)C(F)(F)C(F)(F)C(F)(F)CCI`: the AC50 was 7.18 µM (active) and the result was inactive.

As to `O=C(O)C(F)(F)C(F)(F)C(F)(F)C(F)(F)C(F)(F)C(F)(F)C(F)(F)C(F)(F)C(F)(F)C(F)(F)C(F)(F)C(F)(F)F`, the outcome was inactive.

In the case of `C=CC(=O)OCC(F)(F)C(F)(F)C(F)(F)C(F)(F)C(F)(F)C(F)(F)C(F)(F)F`, the outcome was inactive. On the same count and under the same terms, under `FC(F)(F)C(F)(F)C(F)(F)C(F)(F)C(F)(F)C(F)(F)C(F)(F)I` stands “inactive”; under `O=C(O)C=C(C(F)(F)F)C(F)(F)F`, “inactive”. `O=C(O)C(F)(F)C(F)(F)C(F)F`: the result was inactive.

For `Cc1ccc(S(=O)(=O)OCC(F)(F)C(F)(F)C(F)(F)C(F)(F)C(F)(F)C(F)F)cc1`, the AC50 is 7.88 µM (active) and the result was inactive. On to `FC(F)(F)C(F)(F)C(F)(F)C(F)(F)C(F)(F)C(F)(F)CC1CO1` (stereo not given), for which the outcome was inactive. The same measure, in the same setting: under `FC(F)(F)C(F)(F)C(F)(F)C(F)(F)C(F)(F)C(F)(F)CCS` stands “inactive”. With `O=C(O)C(F)(F)C(F)(F)C(F)(F)C(F)(F)C(F)(F)C(F)(F)C(F)(F)C(F)(F)Cl`, the AC50 was 40.4 µM (active) and 45.9 µM (active).

Consider `OCC(F)(F)C(F)(F)C(F)(F)F`, for which the result was inactive. On to `O=C(O)C(F)(F)C(F)(F)C(F)(F)C(F)(F)C(F)(F)C(F)(F)C(F)(F)C(F)(F)C(F)(F)C(F)F`, for which the AC50 is 13.3 µM (active) and 3.36 µM (active).

For the molecule `FC(F)(Br)C(F)(F)C(F)(F)C(F)(F)C(F)(F)C(F)(F)Br`, the outcome was inactive. Still for that read-out and setting: with `O=C(O)C(F)(OC(F)(F)C(F)(OC(F)(F)C(F)(OC(F)(F)C(F)(F)C(F)(F)F)C(F)(F)F)C(F)(F)F)C(F)(F)F` (stereo not given) the entry was “inactive”; with `OCC(F)(F)C(F)(F)C(F)(F)C(F)(F)C(F)(F)C(F)(F)F`, “inactive”. Take `FC(F)(F)C(F)(F)C(F)(F)C(F)(F)C(F)(F)CCI`: the outcome was inactive.

With `FC(F)(F)C(F)(F)C(F)(F)C(F)(F)C(F)(F)C(F)(F)C(F)(F)Br`, the outcome was inactive. Still for that read-out and setting: with `N=C(N)C(F)(F)C(F)(F)C(F)(F)C(F)(F)C(F)(F)C(F)(F)C(F)(F)F` the entry was “inactive”; with `C=CC(F)(F)C(F)(F)C(F)(F)C(F)(F)C(F)(F)C(F)(F)C(F)(F)C(F)(F)C=C`, “inactive”.

In general, AC50 refers to the concentration at which the activity in the assay is half-maximal.
